# About 14,000 (4.5%) of roughly 310,000 compounds showed an effect of 50% or more. The effect is printed as a negative number. For the sample, strong results were picked, then their nearest neighbours and some compounds at random.
# Molecular target: human ether-à-go-go-related gene (hERG) potassium channel (human, UniProt Q12809)
# Test: primary screen, population patch clamp on CHO cells stably expressing hERG; higher = less effect of the substance
# 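Note: peak tail current of the secondary pulse compared with the same well before compound.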
# Sequence of human ether-à-go-go-related gene (hERG) potassium channel (Q12809 whole entry, looked up): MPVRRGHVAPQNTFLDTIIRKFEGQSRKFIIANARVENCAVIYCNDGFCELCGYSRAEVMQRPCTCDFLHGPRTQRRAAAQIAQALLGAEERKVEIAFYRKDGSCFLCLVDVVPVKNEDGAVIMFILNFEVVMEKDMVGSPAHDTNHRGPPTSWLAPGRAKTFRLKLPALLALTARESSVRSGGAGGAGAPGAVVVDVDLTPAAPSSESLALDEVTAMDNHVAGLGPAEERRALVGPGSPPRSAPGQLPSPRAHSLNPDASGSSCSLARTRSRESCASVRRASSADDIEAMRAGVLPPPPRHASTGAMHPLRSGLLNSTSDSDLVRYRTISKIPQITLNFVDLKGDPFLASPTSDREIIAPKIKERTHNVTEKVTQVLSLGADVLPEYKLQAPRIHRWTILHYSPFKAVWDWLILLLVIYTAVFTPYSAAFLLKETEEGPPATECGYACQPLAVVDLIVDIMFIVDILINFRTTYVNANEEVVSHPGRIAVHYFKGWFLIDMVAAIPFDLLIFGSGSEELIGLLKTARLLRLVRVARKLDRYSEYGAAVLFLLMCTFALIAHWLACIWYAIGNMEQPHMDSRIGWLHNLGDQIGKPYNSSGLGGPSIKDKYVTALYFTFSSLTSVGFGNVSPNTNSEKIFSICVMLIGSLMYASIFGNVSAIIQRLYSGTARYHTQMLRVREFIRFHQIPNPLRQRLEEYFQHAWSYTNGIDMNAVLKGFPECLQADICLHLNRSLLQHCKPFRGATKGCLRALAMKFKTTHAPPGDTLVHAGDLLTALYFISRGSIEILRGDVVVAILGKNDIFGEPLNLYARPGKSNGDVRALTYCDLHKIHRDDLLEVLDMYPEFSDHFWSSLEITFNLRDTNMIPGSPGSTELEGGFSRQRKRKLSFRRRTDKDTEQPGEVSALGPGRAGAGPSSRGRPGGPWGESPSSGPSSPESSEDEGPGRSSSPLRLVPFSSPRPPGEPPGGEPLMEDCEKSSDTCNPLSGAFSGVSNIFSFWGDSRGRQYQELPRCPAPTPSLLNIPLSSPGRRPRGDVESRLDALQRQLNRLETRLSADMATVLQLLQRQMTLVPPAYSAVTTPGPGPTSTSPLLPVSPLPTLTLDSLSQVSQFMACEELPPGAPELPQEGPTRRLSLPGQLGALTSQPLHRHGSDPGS
row,SMILES,"hERG current change (%, negative = inhibition) at 10uM [%]"
1,COCCn1c(=O)c2c(nc3n2CC(C)CN3CCc2ccccc2)n(C)c1=O (centres unmarked),-56.6
2,CC(C)n1c(CN2CCN(C(=O)c3ccco3)CC2)nc2c1c(=O)n(C)c(=O)n2C,-7.57
3,NC(=O)[C@@H]1CCCN1Cc1nc(Cc2cccc(C(F)(F)F)c2)no1,8.45
4,CCC(C)(C)NC(=O)C(C(C)C)N(CC1CCCO1)C(=O)CNS(=O)(=O)c1ccccc1 (centres unmarked),-2.21
5,CCCn1c(SCC(=O)N2CCN(c3ccc(OC)cc3)CC2)nc2c1c(=O)n(C)c(=O)n2C,-36
6,COc1cccc(-c2ccc(SCC(=O)NCCc3ccccc3)nn2)c1,-41.7
7,COc1ccc(N2CCN(C(=O)COC(=O)Cc3ccc(F)cc3)CC2)cc1,-20
8,COc1ccc(C(=O)NC2CC3CCCC(C2)N3Cc2ccccc2)cc1 (centres unmarked),-53.5
9,O=C(COc1ccc(Br)cc1Cl)NC1CCCCC1,9.84
10,Cc1cccc(NC2=C(NC(=O)c3ccccc3)C(=O)c3ccccc3C2=O)c1,-19.4
11,CCc1sc(-c2c(C#N)c(N)nc3c2CCCCCC3)cc1[N+](=O)[O-],14
12,C/C=C\C=C/C(=O)Nc1cccc(C2=NOC3(C2)C[C@@H](C(N)=O)N(C(=O)COc2ccc(Cl)cc2)C3)c1 (some centres unmarked),-7.47
13,CN(C(=O)CSc1nnc(-c2ccc(Cl)cc2)n1CC1CCCO1)C1CCS(=O)(=O)C1 (centres unmarked),-0.671
14,CCOc1ccc2nc(NC(=O)CSc3nc4cccnc4n3C)sc2c1,17.4
15,O=C(c1ccc([N+](=O)[O-])cc1)N1CCSC1c1ccc(Cl)cc1 (centres unmarked),-76.9
16,Cc1cccc(/C=N/NC(=O)c2cccc(NC(=O)c3ccccc3)c2)n1,0.172
17,O=C(Nc1nnc(SCc2ccc(Cl)cc2)s1)C1CCCO1 (centres unmarked),-21.9
18,Cc1cc(C(=O)COc2cccc([N+](=O)[O-])c2)c(C)n1C1CC1,-35.7
19,O=S(=O)(Nc1ccc2c(c1)nc1n2CCN(Cc2ccccc2)C1)c1ccc(F)cc1,-50.4
20,O=C(OC1Cn2c(=O)ccc(=O)n2C1)c1ccc([N+](=O)[O-])cc1,-12.8
21,CCCCc1cc(O)c(CCCC)c(O)c1,-34.1
22,CC(=O)NC(CC(=O)Nc1nc(C)cs1)c1ccccc1 (centres unmarked),14.1
23,Cc1cc(C)n(CCn2nc(C)cc2C)n1,4.43
24,Cc1oc(-c2cc(F)ccc2F)nc1CN1CCN(c2ncnc3ccccc23)CC1,-43.6
25,COc1ccc(C(=O)NCCNc2nc3ccc(C)cc3cc2C#N)cc1,4.99
26,C=CCNc1ncnc2ccccc12,22.5
27,CC(NC(=O)c1cc(F)c(F)c(F)c1F)c1ccc(-n2ccnc2)cc1 (centres unmarked),-65.2

row,SMILES,"hERG current change (%, negative = inhibition) at 10uM [%]"
1,O=C1CCCCCN1Sc1ccccc1,12
2,O=C(CNC1C(=O)Nc2ccccc21)Sc1ccccc1 (centres unmarked),22.3
3,CCOC(=O)c1cnn(-c2ccccc2)c1NC(=O)CSc1nnc(-c2cccs2)n1CC,-69.5
4,COc1cc2c(cc1OC)C1(CCCC1)CNC2c1ccc([N+](=O)[O-])cc1.Cl (centres unmarked),-50
5,O=C(NCCN1CCCCC1)/C(=N\O)c1ccccc1,5.35
6,Cc1ccc(C(=O)Nc2nnc(SCC(=O)N3CCCc4ccccc43)s2)cc1,7.27
7,Nc1ccc(C(=O)N2CCN(S(=O)(=O)/C=C/c3ccccc3)CC2)cc1[N+](=O)[O-],-43.9
8,NC(=O)c1ccc(NC(=O)CNCc2ccccc2Cl)cc1,8.82
9,O=C(NC(=S)Nc1ccc(S(=O)(=O)N2CCCCCC2)cc1)c1cccs1,-5.3
10,COC(=O)COc1ccc2c(=O)c(-c3ccccc3OC)coc2c1,10.2
11,CN1CCN(C(=O)c2cnn(-c3ccccc3)c2NC(=O)c2ccccc2)CC1,-17.8
12,CC(=O)c1ccc(OCC(O)CN(C)CCOc2ccc(Br)cc2)cc1 (centres unmarked),23.4
13,Cc1ccc([N+](=O)[O-])cc1N(CC(=O)N1CCCCC1)S(C)(=O)=O,12.2
14,CCOC(=O)c1ccc(COC(=O)CNC(=O)CNC(=O)Cc2ccccc2)cc1,-57.2
15,CCN(CC(=O)Nc1ccc(Cl)c(C(F)(F)F)c1)CC(=O)NC1CCS(=O)(=O)C1 (centres unmarked),-13.2
16,COc1ccc2c(c1)[nH]c1c(=O)n(/N=C/c3ccc(OC)c(COc4ccccn4)c3)cnc12,-9.63
17,COc1ccccc1NC1=NC(C)(C)N=C(N)N1,23.2
18,O=C(Cc1coc2cc3c(cc12)CCC3)OCc1cc(=O)n2c(n1)sc1ccccc12,4.53
19,COc1ccc2[nH]c3c(NCCN(C(C)C)C(C)C)ncnc3c2c1,-70.7
20,CSc1ncccc1C(=O)OCC(=O)NC(C)(C)C,10.5
21,CCc1nnc(NC(=O)CN2CCN(Cc3cccc(OC)c3)CC2)s1,-19
22,CC(O)c1ccc2c(c1)OCCOCCN(C)CCOCCO2 (centres unmarked),-1.64
23,CCOC(=O)c1cc2occc2n1CC(=O)Nc1ccc(OC)cc1OC,-15
24,O=C(c1cccc(S(=O)(=O)NCc2ccccc2)c1)N1CCN(c2ccc(F)cc2)CC1,-58.1
25,CCOC(=O)C1=C(C)N(CCO)C(=O)NC1c1cccc(O)c1 (centres unmarked),18.8
26,CCOC(=O)c1c(CSc2ccccc2)n(C)c2cc(Br)c(OCC(O)CNC(CO)(CO)CO)cc12 (centres unmarked),2.71

# — article PMC4336329 (PLoS ONE, 2015)
